Measurements published in PubChem BioAssay (Tox21).
Results filed as inconclusive are left out. Calls of active or inactive are those of the source. Unless noted, calls follow the shape of the dose curve; as a rule, active = well fitted curve in the direction sought with a large enough effect in the repeat runs; inconclusive = weak or mixed curves; inactive = no such curve, though single readings can be large; an effect the other way counts as inactive or inconclusive.

Experiments:
[1] = qHTS assay to identify small molecule antagonists of the estrogen receptor alpha (ER-alpha) signaling pathway using the BG1 cell line in the presence of 0.1 nM 17-beta-estradiol - cell viability counter screen (AID 1259241); also: nearly all actives have a fitted effect of over 40% in size
Outline: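 VM7Luc4E2 cells (endogenous ER-alpha, 4×ERE-luciferase), hormone-starved 5 days in charcoal-stripped FBS, were treated with compounds plus 0.1 nM 17beta-estradiol for 22 hr at 37C; viability read in same wells as CellTiter-Fluor live-cell protease fluorescence.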

[2] = qHTS assay to identify small molecule antagonists of the androgen receptor (AR) signaling pathway using the MDA cell line in the presence of 0.5 nM R1881 - cell viability counter screen (AID 1259242); also: nearly all actives have a fitted effect of over 45% in size
Outline: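 MDA-kb2 cells (MMTV-luciferase, AR/GR responsive) were treated with compounds plus 0.5 nM R1881 (final) for 16 hr at 37C, 0% CO2. Viability was then read in the same wells as live-cell protease fluorescence (CellTiter-Fluor, 30 min).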

[3] = qHTS assay to identify small molecule phospholipidosis (PLD) inducers (AID 1259344; active = well fitted curve in the direction sought with a large enough effect; an effect the other way counts as inactive or inconclusive)
Outline: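 Fluorescent phospholipid staining (LipidTOX Red) measured by automated microscopy in fixed HepG2 cells after 24 h treatment; nuclei counterstained with Hoechst 33342; amiodarone as reference inducer.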

[4] = qHTS assay to identify small molecule HDAC inhibitors (AID 1259364); also: nearly all actives have a fitted effect of over 45% in size; also: potency is read from the fitted curve at half-maximal effect
Outline: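 Wild-type HCT-116 cells, plated overnight at 37 C, exposed to compounds 2 hr at 37 C; luminogenic HDAC-Glo substrate then added 30 min at room temperature. Luminescence reports relative endogenous class I/II HDAC activity.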

[5] = qHTS assay to identify small molecule HDAC inhibitors - cell viability counter screen (AID 1259365); also: series mostly up to about 92 µM; nearly all actives have a fitted effect of over 50% in size
Outline: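 Wild-type HCT-116 cells were seeded at 1,500 per well, incubated overnight at 37 C, then exposed to compounds in DMSO for 2hr. Viability was read by CellTiter-Glo luminescence after 30min at room temperature.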

[6] = qHTS assay to identify small molecule agonists of the sonic hedgehog signaling (Shh) pathway - cell viability counter screen (AID 1259366); also: nearly all actives have a fitted effect of over 50% in size
Outline: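 NIH/3T3-derived 3T3 Gli1-Luc cells (stable Gli1-responsive firefly luciferase reporter) were seeded, rested 4 hr at 37 C/5% CO2, then exposed to compounds in DMSO for 24 hr; viability was read by CellTiter-Fluor fluorescence in the same wells.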

[7] = qHTS assay to identify small molecule antagonists of the sonic hedgehog signaling (Shh) pathway - cell viability counter screen (AID 1259367); also: nearly all actives have a fitted effect of over 55% in size
Outline: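 Using CellTiter-Fluor, viability of Gli1-Luc reporter 3T3 cells is read by fluorescence in the wells used for the Shh luciferase assay. Treatment lasts 23 hr with conditioned medium, then reagent 1 hr at 37C.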

[8] = qHTS assay to identify small molecule agonists of the sonic hedgehog signaling (Shh) pathway (AID 1259368; calls by dose curve; also: series mostly up to about 92 µM; nearly all actives have a fitted effect of over 15% in size)
Outline: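 NIH/3T3-derived 3T3Gli1-Luc cells with stably integrated Gli1-driven firefly luciferase, 2,000 cells/well, compounds added after 4 hr. Incubated 24 hr at 37C, 5% CO2; luminescence read after 30 min with luciferase reagent at room temperature.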

[9] = qHTS assay to identify small molecule agonists of the androgen receptor (AR) signaling pathway in the presence of an antagonist - cell viability counter screen (AID 1259379);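 also: MDA-kb2 human breast cancer cells carrying an MMTV luciferase reporter; series mostly up to about 92 µM; nearly all actives have a fitted effect of over 25% in size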
Outline: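 MDA-kb2 cells (MMTV-luciferase, AR/GR), 3,000/well, 5 h attachment, then 3.0 µM nilutamide (final) and compounds at 15 concentrations. Viability by CellTiter-Fluor fluorescence after 16 h at 37 °C, 0% CO2, in the reporter wells.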

[10] = qHTS assay to identify small molecule antagonists of the estrogen receptor beta (ER-beta) signaling pathway - cell viability counter screen (AID 1259382); also: series mostly up to about 92 µM; nearly all actives have a fitted effect of over 55% in size
Outline: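 ER-beta-UAS-bla HEK293T cells in 2% charcoal-stripped FBS medium, treated with compound plus 1 nM 17-beta-estradiol for 16 h at 37C. Viability read by CellTiter-Glo luminescence after 30 min at room temperature in the same wells.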

[11] = target: Estrogen receptor (Homo sapiens) (UniProt P03372); assay: qHTS assay to identify small molecule agonists of the estrogen receptor alpha (ER-alpha) signaling pathway in the presence of an antagonist (AID 1259383; calls by dose curve; also: top concentration of the series differs between compounds; nearly all actives have a fitted effect of over 15% in size)
Chain of Estrogen receptor (Homo sapiens) (P03372 whole entry, looked up): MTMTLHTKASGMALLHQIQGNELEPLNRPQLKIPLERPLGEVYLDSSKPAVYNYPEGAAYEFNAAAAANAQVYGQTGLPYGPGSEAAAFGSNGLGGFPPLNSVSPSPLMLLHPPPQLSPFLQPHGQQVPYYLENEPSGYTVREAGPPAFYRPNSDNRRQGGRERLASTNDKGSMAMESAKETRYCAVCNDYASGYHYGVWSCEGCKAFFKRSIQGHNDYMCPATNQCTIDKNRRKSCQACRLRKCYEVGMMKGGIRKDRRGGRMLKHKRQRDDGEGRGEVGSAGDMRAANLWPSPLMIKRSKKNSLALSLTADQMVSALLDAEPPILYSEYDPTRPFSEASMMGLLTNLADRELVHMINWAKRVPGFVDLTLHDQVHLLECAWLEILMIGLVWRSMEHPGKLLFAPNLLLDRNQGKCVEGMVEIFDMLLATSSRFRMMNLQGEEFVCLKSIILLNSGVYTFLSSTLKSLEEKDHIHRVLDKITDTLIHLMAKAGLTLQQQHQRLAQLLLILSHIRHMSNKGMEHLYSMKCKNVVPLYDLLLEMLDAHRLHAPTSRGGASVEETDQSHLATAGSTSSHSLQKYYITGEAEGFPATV
Outline: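 VM7Luc4E2 cells express endogenous full-length ER-alpha with an ERE-luciferase reporter and were hormone-deprived for 5 days. Compounds at 15 concentrations were added with 10.0nM ICI-182,780 for 22hr at 37C. Luminescence was read with ONE-Glo.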

[12] = qHTS assay to identify small molecule agonists or antagonists of the thyroid stimulating hormone receptor (TSHR) signaling pathway - wild type cell line counter screen (AID 1259384; calls by dose curve)
Outline: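 Counter screen in untransfected Hek293: compounds (15-point titration, triplicate) plus phosphodiesterase inhibitor Ro20-1724 added after 18 h plating; 30 min RT. Intracellular cAMP via competitive d2/cryptate immunoassay, 1 h incubation.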

[13] = target: Thyrotropin receptor (Homo sapiens) (UniProt P16473); assay: qHTS assay to identify small molecule antagonists of the thyroid stimulating hormone receptor (TSHR) signaling pathway (AID 1259385; calls by dose curve; also: nearly all actives have a fitted effect of over 20% in size)
Chain of Thyrotropin receptor (Homo sapiens) (P16473 whole entry, looked up): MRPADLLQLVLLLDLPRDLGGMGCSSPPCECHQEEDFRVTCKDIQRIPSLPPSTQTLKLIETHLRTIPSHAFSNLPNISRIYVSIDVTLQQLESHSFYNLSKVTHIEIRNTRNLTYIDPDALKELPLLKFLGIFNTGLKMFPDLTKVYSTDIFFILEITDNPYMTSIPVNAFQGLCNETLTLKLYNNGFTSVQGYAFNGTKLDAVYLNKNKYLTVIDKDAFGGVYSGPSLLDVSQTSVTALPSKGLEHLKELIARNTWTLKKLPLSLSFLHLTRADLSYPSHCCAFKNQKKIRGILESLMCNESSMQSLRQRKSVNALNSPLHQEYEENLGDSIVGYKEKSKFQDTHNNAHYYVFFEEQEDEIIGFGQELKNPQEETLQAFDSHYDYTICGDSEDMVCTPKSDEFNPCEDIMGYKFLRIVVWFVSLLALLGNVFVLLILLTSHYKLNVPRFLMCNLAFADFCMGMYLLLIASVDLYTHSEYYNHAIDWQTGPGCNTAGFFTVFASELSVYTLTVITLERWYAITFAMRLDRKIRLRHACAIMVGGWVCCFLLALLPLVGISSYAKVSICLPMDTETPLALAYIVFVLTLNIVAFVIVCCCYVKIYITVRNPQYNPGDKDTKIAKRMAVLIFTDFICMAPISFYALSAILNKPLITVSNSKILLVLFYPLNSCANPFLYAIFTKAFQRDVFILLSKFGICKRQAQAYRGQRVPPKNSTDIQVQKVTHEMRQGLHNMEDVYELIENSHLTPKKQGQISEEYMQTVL
Outline: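 Antagonist mode: compound-treated TSHR-expressing HEK293 cells were stimulated with 1.5 ng/mL TSH (final) in presence of Ro20-1724 for 30 min at RT. HTRF cAMP detection after 1 h; each compound tested at 15 concentrations, triplicate.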

[14] = target: Estrogen receptor beta (Homo sapiens) (UniProt Q92731); assay: qHTS assay to identify small molecule agonists of the estrogen receptor beta (ER-beta) signaling pathway (AID 1259377; active = well fitted activation curve with a large enough effect in the signal ratio in the repeat runs, not every such curve was filed as active; the % refers to the signal ratio)
Chain of Estrogen receptor beta (Homo sapiens) (Q92731 whole entry, looked up): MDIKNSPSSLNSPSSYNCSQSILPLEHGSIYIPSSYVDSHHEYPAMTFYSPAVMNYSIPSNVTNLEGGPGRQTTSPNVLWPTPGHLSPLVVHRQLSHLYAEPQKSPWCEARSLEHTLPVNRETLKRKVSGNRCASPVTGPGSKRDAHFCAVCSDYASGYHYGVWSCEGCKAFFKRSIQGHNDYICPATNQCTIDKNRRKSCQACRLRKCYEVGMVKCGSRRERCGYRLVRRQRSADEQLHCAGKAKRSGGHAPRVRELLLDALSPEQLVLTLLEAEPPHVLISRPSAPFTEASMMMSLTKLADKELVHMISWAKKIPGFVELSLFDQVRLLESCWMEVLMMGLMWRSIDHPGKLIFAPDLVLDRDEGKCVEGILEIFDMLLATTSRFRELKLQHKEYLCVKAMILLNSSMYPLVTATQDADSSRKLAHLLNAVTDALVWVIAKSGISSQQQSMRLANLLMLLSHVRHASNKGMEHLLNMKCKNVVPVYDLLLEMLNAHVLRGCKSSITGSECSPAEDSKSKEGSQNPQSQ
Outline: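 ER-beta-UAS-bla HEK293T (GripTite) cells carrying a UAS-driven beta-lactamase reporter, in medium with 2% charcoal-stripped FBS, were exposed to compounds for 16 hr at 37C; LiveBLAzer B/G FRET substrate was then added and fluorescence read after 2 hours at room temperature.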

[15] = qHTS assay to identify small molecule agonists of the estrogen receptor beta (ER-beta) signaling pathway - cell viability counter screen (AID 1259380); also: nearly all actives have a fitted effect of over 30% in size
Outline: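 ER-beta-UAS-bla HEK293T cells in medium with 2% charcoal-stripped FBS, pre-incubated 6 hr, then treated 16 hr at 37C. Cytotoxicity read in the same wells by CellTiter-Glo luminescence after 30 min at room temperature.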

[16] = qHTS assay to identify small molecule antagonists of the sonic hedgehog signaling (Shh) pathway (AID 1259369; calls by dose curve; also: nearly all actives have a fitted effect of over 45% in size)
Outline: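 NIH/3T3-derived Gli1-Luc reporter cells plated 4 h, dosed with compound, then stimulated with conditioned medium for 24 h at 37 C. Firefly luciferase luminescence read after 30 min with detection reagent at room temperature.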

[17] = target: Estrogen receptor beta (Homo sapiens) (UniProt Q92731); assay: qHTS assay to identify small molecule antagonists of the estrogen receptor beta (ER-beta) signaling pathway (AID 1259378; active = well fitted inhibition curve with a large enough effect in the signal ratio in the repeat runs, not every such curve was filed as active; the % refers to the signal ratio)
Outline: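 Antagonist mode: compounds added to beta-lactamase reporter HEK293T ER-beta-UAS cells stimulated with E2 (1nM final), 16 hr at 37C. LiveBLAzer B/G FRET substrate, 2 hours room temperature, fluorescence read-out.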
% is scaled to controls: 0 for no effect and ±100 for the full control effect.

Cc1ncc(COP(=O)(O)O)c(C=O)c1O
inactive: outcome [1] | outcome [2] | outcome [3] | Potency [4] | outcome [5] | Potency [6] | Potency [7] | outcome [8] | Potency [9] | outcome [10] | outcome [11] | outcome [12] | outcome [13]

CN1CCN(c2cc3c(nn2)Oc2ccccc2N3C)CC1
inactive: activity change, negative = cytotoxicity [1] -8.18% [at 19 µM] | viability change, negative = cytotoxic [2] 0.195% [at 19 µM] | outcome [3] | activity change, negative = cytotoxicity [5] 2.56% [at 19 µM] | viability change, negative = cytotoxic [6] 8.2% [at 19 µM] | viability change, negative = cytotoxic [7] 0.668% [at 19 µM] | activity change [8] 5.44% [at 18.9 µM] | activation [14] 7.81% [at 19 µM] | activity change, negative = cytotoxicity [9] 0.723% [at 19 µM] | activity change, negative = cytotoxicity [15] 2.64% [at 19 µM] | cAMP activity change [12] -3.2% [at 18.9 µM]
active: Potency [4] 4.61 µM

CCCc1nn(C)c2c(=O)[nH]c(-c3cc(S(=O)(=O)N4CCN(C)CC4)ccc3OCC)nc12
inactive: outcome [1] | outcome [2] | outcome [3] | Potency [4] | outcome [5] | Potency [6] | Potency [7] | outcome [8] | Potency [9] | outcome [12] | outcome [13]

COc1ccccc1OCC1CNC(=O)O1 (configuration not stated)
inactive: outcome [1] | outcome [2] | PLD induction [3] 3.13% [at 7.66 µM] | Potency [4] | outcome [5] | Potency [6] | Potency [7] | outcome [8] | Potency [9] | Potency [15] | outcome [10] | outcome [12] | outcome [13]

C[C@H]1[C@H](NC(=O)/C(=N/OC(C)(C)C(=O)O)c2csc(N)n2)C(=O)N1S(=O)(=O)O (stereo in doubt)
inactive: outcome [1] | outcome [2] | outcome [3] | Potency [4] | outcome [5] | Potency [6] | Potency [7] | outcome [8] | Potency [16] | Potency [14] | Potency [17] | Potency [9] | Potency [15] | outcome [10] | outcome [12] | outcome [13]

CC(=O)OCC(=O)[C@@]1(O)[C@H](C)C[C@H]2[C@@H]3CCC4=CC(=O)C=C[C@]4(C)[C@@]3(F)[C@@H](O)C[C@@]21C
inactive: outcome [1] | outcome [2] | outcome [3] | Potency [4] | outcome [5] | Potency [6] | Potency [7] | outcome [8] | Potency [16] | Potency [14] | Potency [17] | Potency [9] | Potency [15] | outcome [10] | outcome [12] | outcome [13]

COc1c(N2CCNC(C)C2)c(F)cc2c(=O)c(C(=O)O)cn(C3CC3)c12 (configuration not stated)
inactive: outcome [1] | outcome [2] | outcome [3] | Potency [4] | outcome [5] | Potency [6] | Potency [7] | outcome [8] | Potency [14] | Potency [17] | Potency [9] | Potency [15] | outcome [10]

CC12CCC(C(=O)C1=O)C2(C)C (configuration not stated)
inactive: outcome [1] | outcome [2] | Potency [4] | outcome [5] | Potency [6] | Potency [7] | outcome [8] | Potency [16] | Potency [9] | Potency [15] | outcome [10]

Clc1cc(Cl)c(Cl)nc1Cl
inactive: outcome [1] | outcome [2] | Potency [4] | outcome [5] | Potency [6] | Potency [7] | outcome [8] | Potency [16] | Potency [9] | Potency [15] | outcome [10] | outcome [12]

CC(C)[C@H]1CC[C@@H](C)CC1=O
inactive: outcome [1] | outcome [2] | Potency [4] | outcome [5] | Potency [6] | Potency [7] | outcome [8] | Potency [16] | Potency [9] | Potency [15] | outcome [10] | outcome [12] | outcome [13]

CC(C)C(=O)OC(=O)C(C)C
inactive: outcome [1] | outcome [2] | Potency [4] | outcome [5] | Potency [6] | Potency [7] | outcome [8] | Potency [14] | Potency [17] | Potency [9] | Potency [15] | outcome [10] | outcome [12]

CCCCCCCCN1CCCC1=O
inactive: outcome [1] | outcome [2] | Potency [4] | outcome [5] | Potency [6] | Potency [7] | outcome [8] | Potency [16] | Potency [14] | Potency [17] | Potency [9] | Potency [15] | outcome [10] | outcome [12] | outcome [13]

CC(=O)C1CCCCC1=O (configuration not stated)
inactive: outcome [1] | outcome [2] | Potency [4] | outcome [5] | Potency [6] | Potency [7] | outcome [8] | Potency [16] | Potency [9] | Potency [15] | outcome [10] | outcome [11] | outcome [12] | outcome [13]
